# Results filed as inconclusive are left out. A call without a number means that no potency is given here. Active and inactive are the calls of the source. Calls come from the whole dose curve; as a rule, active = well fitted inhibition curve with a large enough effect; inconclusive = small, poorly fitted or top-dose-only effect; inactive = flat fitted curve, though single readings scatter.
# What was measured:
# Test in all cases: qHTS profiling for inhibitors of Plasmodium falciparum proliferation (AID 504749); note: nearly all actives have a fitted effect of over 60% in size
# Conditions in all cases: P. falciparum in erythrocytes, SYBR Green DNA, 72 h; series mostly up to 28.7 µM
# AA1029 = test system: AA1029
# How it was run: (§1)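 Each compound contacts P. falciparum-infected red blood cells for 72 h at 37 C; lysis buffer (Tris, EDTA, saponin, Triton X, SYBR Green I) is added and fluorescence measured next morning; values normalized to controls.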
# AS120 = test system: AS120
# How it was run: as §1
# ATS189 = test system: ATS189
# How it was run: as §1
# ATS95 = test system: ATS95
# How it was run: as §1
# C2A = test system: C2A
# How it was run: as §1
# CP185 = test system: CP185
# How it was run: as §1
# CP191 = test system: CP191
# How it was run: as §1
# CP192 = test system: CP192
# How it was run: as §1
# CP194 = test system: CP194
# How it was run: as §1
# CP201 = test system: CP201
# How it was run: as §1
# Potency is the fitted concentration of half-maximal effect.
SMILES,Potency (AA1029),Potency (AS120),Potency (ATS189),Potency (ATS95),Potency (C2A),Potency (CP185),Potency (CP191),Potency (CP192),Potency (CP194),Potency (CP201)
O=[N+]([O-])c1ccccc1,inactive,inactive,inactive,inactive,inactive,inactive,inactive,inactive,inactive,inactive
CN1CCCC(=C(c2cccs2)c2cccs2)C1,–,–,–,–,inactive,–,inactive,inactive,–,inactive
O=C1C2CC=CCC2C(=O)N1SC(Cl)(Cl)Cl (configuration not stated),inactive,inactive,inactive,inactive,inactive,inactive,inactive,inactive,inactive,inactive
CCC1(C)CC(=O)NC(=O)C1,inactive,inactive,inactive,–,inactive,inactive,inactive,inactive,inactive,inactive
CC1CCC(C(C)C)C(OC(=O)c2ccccc2N)C1 (configuration not stated),inactive,inactive,–,–,inactive,inactive,inactive,inactive,inactive,inactive
O=Cc1ccco1,inactive,–,inactive,inactive,inactive,inactive,inactive,inactive,inactive,inactive
ClC(Cl)(Cl)Cl,inactive,inactive,inactive,inactive,inactive,inactive,inactive,inactive,inactive,inactive
Clc1ccc(C2(Cn3cncn3)OCCO2)c(Cl)c1,inactive,inactive,inactive,inactive,inactive,inactive,inactive,inactive,inactive,inactive
N#CC(C#N)=Cc1cc(O)c(O)c(O)c1,12.6 µM (active),8.91 µM (active),–,–,10 µM (active),8.91 µM (active),–,13.5 µM (active),15.1 µM (active),–
C[C@H]1CCC[C@H](O)CCCCCc2cc(O)cc(O)c2C(=O)O1,–,–,inactive,inactive,inactive,inactive,–,inactive,–,inactive
C[C@@H](Cc1ccccc1)NCCC(c1ccccc1)c1ccccc1,–,–,inactive,–,inactive,–,–,inactive,–,inactive
CCC1(c2ccccc2)C(=O)NC(=O)N(C)C1=O (configuration not stated),inactive,inactive,–,inactive,inactive,inactive,–,inactive,inactive,inactive
CCOP(=O)(OCC)O/C(=C/Cl)c1ccc(Cl)cc1Cl,inactive,–,inactive,inactive,inactive,–,inactive,inactive,–,inactive
O=C1CN=C(c2ccccc2)c2cc(Cl)ccc2N1CC1CC1,inactive,–,inactive,inactive,inactive,inactive,inactive,inactive,inactive,inactive
OC(c1ccccc1)(c1ccccc1)C1CN2CCC1CC2 (configuration not stated),–,inactive,inactive,inactive,inactive,inactive,–,inactive,inactive,inactive
COC([CH2][Hg])CNC(=O)c1ccccc1OCC(=O)O (configuration not stated),inactive,inactive,inactive,inactive,inactive,inactive,inactive,inactive,inactive,inactive
CNC(=O)Oc1ccccc1C(=O)Nc1ccccc1,–,–,–,–,inactive,inactive,–,inactive,–,inactive
CC(Cc1ccccc1)NC=O (configuration not stated),inactive,inactive,inactive,inactive,inactive,inactive,inactive,inactive,inactive,inactive

# Reference: PubChem BioAssay (NCATS)
